In PubChem BioAssay (NCI) one finds growth data, which are given here for 40 compounds.

This is part of a sample that, as a whole, favours compounds with a hit. Of some 83,000 tested, about 20% had one in any assay.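 Cell lines were cultured in 96-well plates, exposed to a single compound concentration, and assessed for percent growth 48 hours later.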 Activity calls are given as the source filed them.

The subject of the test is HT29 colon. Description: NCI-60 one-dose screen, 48 h (100 = growth as untreated, 0 = no growth, -100 = all killed). To be noted: 10 µM unless noted. How it is done:
Growth inhibition of the HT29 human tumor cell line is measured as a screen for anti-cancer activity. Cells are grown in 96 well plates and exposed to the test compound for 48 hours. Compounds are tested at a single concentration, which is 10^-5 M for most compounds. The reported endpoint is percent growth (GI% or GIPRCNT), where numbers from 0 - 100% represent growth inhibition, and numbers from -100% - 0 represent cell death. For example, a value of 40 represents 60% growth inhibition. A value of 0 means no net growth occurred over the course of the experiment. A value of -40 indicates 40% of cells at the beginning of the experiment died by the end of the experiment. A value of -100 means all cells are dead at the end of the experiment.
NCI-60 Human Tumor Cell Lines Screen was performed using the standard one-dose NCI protocol, which is described in more detail at https://dtp.cancer.gov/discovery_development/nci-60/default.htm.
Compounds with GIPRCNT values below 10 were considered active. Activity score was based on GIPRCNT using the following formula: […]
Score is 0 for GIPRCNT values of 100 or above, 50 for GIPRCNT values of 0, and 100 for GIPRCNT values of -100.
In the case of `COc1cc(C(=O)CCCl)ccc1O`, the growth is 112% (inactive).
As to `N#CC1=C(N)n2nc(-c3ccncc3)nc2NC1c1cccc2ccccc12` (stereo not given), the growth is 97.8% (inactive).
Turning to `CC1Cc2c(N(C)C)ncnc2N(C)c2ccc(O)cc21` (stereo not given), the growth is 97.8% (inactive).
For the compound `CC(C)CCN(CCCNc1c2c(nc3ccccc13)CCCC2)CCC(C)C`, the growth was 46.3% (inactive).
With `COc1ccc(S(=O)(=O)Nc2cc(/C=C\c3cc(OC)c(OC)c(OC)c3)cc(OC)c2OC)cc1OC`, the growth is 13.6% (inactive).
On to `Cn1c(C(N)=O)cc2c1-c1nc(NC3CCCCC3)ncc1CCC2`, for which the growth is 91.4% (inactive).
Take `COc1ccc(C2=CC(c3ccc(Oc4ccnc5cc(Cl)ccc45)c(OC)c3)c3c(nc(OC)[nH]c3=O)N2)cc1` (stereo not given): the growth is 50.5% (inactive).
On to `OCc1c(-c2ccccc2)nc2sccn12`, for which the growth was 109% (inactive).
Regarding `O=C1c2ccccc2C(=O)c2c(N=Nc3sc(=O)[nH]c3S)cccc21`, the growth is 82.9% (inactive).
Consider `O=C(O)C(Cc1ccccc1)N1C(=O)/C(=C/C(Cl)=C/c2ccc([N+](=O)[O-])cc2)SC1=S` (stereo not given), for which the growth was 30.8% (inactive).
To `COc1ncc(-c2ccc3ncnc(Nc4cccc(Cl)c4)c3c2)cc1NS(=O)(=O)C1CC1` belongs 29.7% (inactive); to `CC(=O)Nc1ccc(S(=O)(=O)N2C(=O)CCC2C(=O)Nc2ccc(Br)cc2)cc1` (stereo not given), 21.4% (inactive).
With `O=c1oc2c([nH]c3ccc4ccccc4c32)c2ccccc12`, the growth is 111% (inactive).
For `CCOC(=O)c1cc(/C(=N\O)c2cc(OC)c(OC)c(OC)c2)n2cc(C)cc(C)c12`, the growth was 6.89% (active).
To `CC/C=C\C[C@H](O)C/C=C1/C(=O)C(Cl)=C[C@@H]1C/C=C\CCCC(=O)O` belongs 18.7% (inactive).
On to `CN1CCN(c2ccc3cc(-c4nc5ccccc5[nH]4)c(=O)oc3c2)CC1`, for which the growth was 108% (inactive).
For the compound `CCCCCC(=O)OCc1ccccc1`, the growth is 106% (inactive).
To `Cc1cc(Nc2nc(-c3ccncc3)nc3ccccc23)n[nH]1` belongs 61.3% (inactive); to `c1cncc(CNc2ccccc2-c2nnc(Nc3ccc4c(c3)OCCO4)o2)c1`, 2.31% (active); to `COc1ccc(/C=C2\Oc3cc(OCCN4CCCC4)ccc3C2=O)c(OC)c1`, 17.6% (inactive).
Take `Cc1cc(NC(=O)COC(=O)c2sc3cc(F)ccc3c2Cl)no1`: the growth is 114% (inactive).
`CC(C)[C@H](CO)Nc1nc(Nc2ccc(C(=O)NCCNS(=O)(=O)c3cccc4c(N(C)C)cccc34)c(Cl)c2)c2ncn(C(C)C)c2n1`: the growth was 9.2% (active).
On to `c1ccc(CCn2nnc3c(Nc4ccc(N5CCOCC5)cc4)ncnc32)cc1`, for which the growth was 81.3% (inactive).
Turning to `Cc1nn(-c2ccc(Cl)cc2)c(=O)n1CCOc1ccccc1Cl`, the growth is 95.9% (inactive).
With `COc1ccc(/C=C\c2cc(OC)c(OC)c(OC)c2)c(NS(=O)(=O)c2ccc(C(C)(C)C)cc2)c1O` the figure was 33% (inactive); with `COc1cc(OC)c(C(=O)/C=C/c2ccc(C#N)cc2)c(OC)c1`, 3.67% (active); with `CNC(=O)c1cc(Oc2ccc3c(c2)sc2nc(-c4ccc(Cl)cc4)cn23)ccn1`, 105% (inactive).
For `O=C(CNc1ccc(Cl)cc1)Nc1ccc(-c2nc3ccccc3s2)cc1`, the growth is 47.9% (inactive).
Consider `COc1ccc(/C=C/C(=O)c2ccc(NC(=O)CN3CCN(c4cc5c(cc4F)c(=O)c(C(=O)O)cn5C4CC4)CC3)cc2)cc1`, for which the growth is 114% (inactive).
Turning to `CC(=O)Nc1ccc2c(c1)/C(=C\C=C/c1ccc([N+](C)(C)C)cc1)c1ccccc1-2`, the growth is 59.2% (inactive).
Consider `CCCCNC(=O)NS(=O)(=O)c1ccc(N2N=C(c3ccc(C)cc3C)CC2c2ccc(OC)cc2)cc1` (stereo not given), for which the growth is 88% (inactive).
As to `CC(CCc1ccccc1)NC(=O)c1n[nH]c(=O)c2ccccc12` (stereo not given), the growth was 105% (inactive).
In the case of `CC(=O)c1cc(C(=O)c2ccc3c(c2)Sc2ccccc2N3)c2cc(C)ccn12`, the growth is -57% (active).
On to `CN(C)C/C=C/C(=O)Nc1cc2c(Nc3cccc(Cl)c3F)ncnc2cc1OCCOC(F)F`, for which the growth is 18.2% (inactive).
On to `COc1cccc(-n2cc(-c3nc(Cl)c4ccccc4n3)nn2)c1`, for which the growth was 53.1% (inactive).
With `COc1cc(OC)c(C(=O)/C=C/c2cccc(C#N)c2)c(OC)c1`, the growth was 8.61% (active).
Regarding `N#Cc1ncc(-c2ccc(F)c(F)c2F)c(NC2CCCCCC2)n1`, the growth is 95.6% (inactive).
With `COc1ccc(/C=C/C(=O)c2ccc(B(O)O)cc2)cc1O` the figure was 64.6% (inactive); with `CC(C)(C)c1cn2cccc(C(=O)N3CCN(CC(=O)Nc4ccc(Cl)cc4C(=O)c4ccccc4Cl)CC3)c2n1`, 22.2% (inactive).
As to `CCCCCCCCCCC/C=C\C[C@H](O)C/C=C1/C(=O)C=C[C@@H]1C/C=C\CCCC(=O)OC`, the growth is -22.5% (active).
